Experimental data taken from ChEMBL document CHEMBL3433997, “St. Jude Leishmania screening dataset” (2016).

Tests used:
Type in all cases: functional
[1] = target: Solute carrier family 2, facilitated glucose transporter member 1 (Homo sapiens) (UniProt P11166); experiment: ST_JUDE_LEISH: Cytotoxicity at 2uM final concentration against transgenic Leishmania Mexicana promastigotes LmGLUT1 that are glucose transport deficient and complemented with the human glucose transporter GLUT1. Activity is measured by DNA content using SYBR green in vitro
Sequence of Solute carrier family 2, facilitated glucose transporter member 1 (Homo sapiens) (P11166 whole entry): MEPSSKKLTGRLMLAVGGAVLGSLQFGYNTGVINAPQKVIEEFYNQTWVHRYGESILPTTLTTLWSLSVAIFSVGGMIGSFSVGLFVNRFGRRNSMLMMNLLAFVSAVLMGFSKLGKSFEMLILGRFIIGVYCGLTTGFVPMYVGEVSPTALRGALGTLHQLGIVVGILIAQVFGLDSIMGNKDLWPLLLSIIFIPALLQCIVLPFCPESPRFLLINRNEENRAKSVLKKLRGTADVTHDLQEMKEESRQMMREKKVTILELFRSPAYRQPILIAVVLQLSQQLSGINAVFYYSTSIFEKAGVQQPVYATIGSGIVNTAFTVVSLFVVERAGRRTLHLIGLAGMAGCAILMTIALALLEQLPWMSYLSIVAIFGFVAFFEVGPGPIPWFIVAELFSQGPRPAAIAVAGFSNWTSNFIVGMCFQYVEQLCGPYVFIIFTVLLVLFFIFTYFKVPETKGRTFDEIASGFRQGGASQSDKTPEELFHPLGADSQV

[2] = target: Hexose transporter 1 (Plasmodium falciparum) (UniProt O97467); experiment: ST_JUDE_LEISH: Cytotoxicity at 2uM final concentration against transgenic Leishmania Mexicana promastigotes LmPfHT that are glucose transport deficient and complemented with the Plasmodium falciparum hexose transporter. Activity is measured by DNA content using SYBR green in vitro
[3] = target: Glucose transporter (Leishmania mexicana) (UniProt O61059); experiment: ST_JUDE_LEISH: Cytotoxicity at 2uM final concentration against transgenic Leishmania Mexicana promastigotes LmGT2 that are glucose transport deficient and complemented with the L. Mexicana glucose transporter 2. Activity is measured by DNA content using SYBR green in vitro

| SMILES | inhibition [1] | inhibition [2] | inhibition [3] |
| --- | --- | --- | --- |
| CN1C(=O)C(=NN=C(S)N2CCOCC2)c2ccccc21 | 23.4% | 63.9% | 12.7% |
| COC(=O)CCn1c(C2CCN(CC3CCC(NC(=O)/C=C/c4ccc(Cl)c(Cl)c4)CC3)CC2)nc2ccccc21 (configuration not stated) | 0.97% | 2.03% | 3.04% |
| Cc1cccc(CN2CCC(Oc3ccc(NC(=O)c4cccs4)cc3Cl)CC2)n1 | 5.76% | 3.92% | 2.69% |
| O=C(Nc1n[nH]c2nc(-c3ccco3)c(Br)cc12)c1ccc(CN2CCCC2)cc1 | 1.9% | 3.71% | 3.01% |
| Cc1c[nH]c2ccc(/C=C/C(=O)NC3CCC(CCN4CCc5ccc(C#N)cc5CC4)CC3)cc12 (configuration not stated) | 5.06% | 5.55% | 0.32% |
| NCCc1cccc(-c2cnc3[nH]cc(-c4ccc(C(=O)O)cc4)c3c2)c1 | 0.56% | 0.29% | 0.03% |
| C=CCOc1ccc2ccccc2c1CNCCCCCCNCc1c(OCC=C)ccc2ccccc12 | 4.33% | 5.37% | 1.05% |
| COCCNCc1ccc(-c2ccc(CNC3CCN(Cc4ccccc4)CC3)cc2)cc1 | 0.78% | 2.82% | 5.2% |
| Cc1ccc2nc(C)cc(N/N=C/c3ccccc3[N+](=O)[O-])c2c1 | 10.8% | 6.78% | 7.96% |
| CNCc1cccc2nc(-c3ccc(Cc4cc(Cl)ccc4OCC(C)C)o3)[nH]c12 | 4.31% | 2.61% | 3.52% |
| Cc1cccc2nc(-c3ccc(-c4cccc(CN5CCN(c6ccncc6)CC5)c4)cc3)[nH]c12 | 25.2% | 25.8% | 8.81% |
| CC(=O)Nc1ncc(C(=O)Nc2cccc(-c3cccc(-c4nc5ccccc5[nH]4)c3)c2)s1 | 1.58% | 1.44% | 6.64% |
| Cc1cccc(Cl)c1Nc1nnc(-c2cccc(C(=O)NC[C@@H]3CC[C@H]4C[C@@H]3C4(C)C)c2)o1 | 10.6% | 8.97% | 6.65% |
| O=C(Nc1cccc(-c2cccc(-c3nc4cc(F)ccc4[nH]3)c2)c1)c1ccncc1 | 0.54% | 0.29% | 0.2% |
| CCCc1cn2c3c(cc(C(=O)N[C@@H](Cc4ccccc4)[C@H](O)CNC4CCCCC4)cc13)N(C)S(=O)(=O)CC2 | 1.94% | 2.85% | 1.49% |
| COc1ccc(N2CCN(CCCNC(=O)c3ccc(NC(=O)c4cc(Cl)cc(Cl)c4)cc3)CC2)c(OC)c1 | 4.49% | 0.82% | 3.87% |
| Cc1c(CC(=O)NCCC2CCN(CCCCCNC(=O)/C=C/c3ccc(Cl)c(Cl)c3)CC2)sc2ccc(Cl)cc12 | 4.42% | 5.42% | 6.13% |
| Cc1cc(O)c(-c2ccc(S(=O)(=O)c3ccc(Cl)cc3)cc2)c(C)n1 | 0.09% | 0.81% | 1.44% |
| CCn1ccc2c(N3CCCC3=O)cc(C(=O)N[C@@H](Cc3ccccc3)[C@H](O)CNCc3cccc(OC)c3)cc21 | 1.06% | 1.98% | 0.14% |
| CN(C)CCNCc1ccc(-c2ccc3c(Nc4ccc(Oc5ccccc5)cc4)ccnc3c2)o1 | -1.6% | -1.01% | -0.02% |
| Cc1nc2cc(/C=C/C(=O)NC3CCC(CCN4CCc5ccc(C#N)cc5CC4)CC3)ccc2[nH]1 (configuration not stated) | 3.09% | 2.24% | 3.19% |
| Cc1noc(-c2cccs2)c1C(=O)NCCc1cccc(Cl)c1 | 5.34% | 5.32% | 2.4% |
| COc1ccc(-c2nc(NC(=O)Cc3coc4cc(OC)ccc34)sc2C)cc1 | -1.68% | 0.45% | -0.72% |

| SMILES | inhibition [1] | inhibition [2] | inhibition [3] |
| --- | --- | --- | --- |
| COc1ccccc1-c1ccc(C(=O)NCC2CCCN(Cc3cccc(C(F)(F)F)c3)C2)s1 (configuration not stated) | 6.82% | 8.99% | 7.33% |
| CN(C)c1ccc(-c2ccc(C(=O)NC3CCN(Cc4ccccc4F)CC3)s2)cc1 | 6.98% | 0.05% | 1.85% |
| CCCC(C)Nc1nc(C)cc(NCCC(=O)Nc2ccc(OC)cc2)n1 (configuration not stated) | 1.95% | 0.08% | -0.58% |
| Fc1cccc(COc2ccc(Nc3ncnc4ccc(-c5nnc(C(F)(F)F)o5)cc34)cc2Cl)c1 | 4.63% | 4.57% | 1.46% |
| COc1ccc2nccc([C@@H](O)CN3CCC(NCCOc4ccc(F)cc4F)CC3)c2c1 | 7.55% | 6.58% | -1.61% |
| N#Cc1ccc(C=NNc2nc3ccccc3[nH]2)cc1 | 3.61% | 1.98% | -0.11% |
| Cc1ccc(CNC(=O)[C@H](CC(C)C)Nc2cc(C)nc(Nc3ccccc3)n2)cc1 | 3.16% | 4.07% | -0.24% |
| CNCCCn1c(N(C)C)nc2cc(-n3cnc4cc(-c5ccc(Cl)cc5)sc4c3=O)ccc21 | 3.3% | 3.48% | 3.76% |
| Nc1ncc(-c2ccc(S(=O)(=O)Nc3ccc(C(=O)N[C@@H](CCC(=O)O)C(=O)O)cc3)cc2)c(=O)[nH]1 | 4.56% | 4.19% | 4.44% |
| CC(=O)NCC(=O)NC1=NC(=N)N(OCc2ccc3ccccc3c2)C(C)(C)N1 | 2.26% | 1.66% | 0.35% |
| COc1ccc(CNC2Cc3ccccc3C2)cc1-c1ccc(S(=O)(=O)NCc2ccccc2)s1 | 6.85% | 4.6% | 4.36% |
| O=C(C=Cc1ccc(Cl)c(Cl)c1)NCCCCCN1CCC(CCCNC(=O)c2sc3ccccc3c2Cl)CC1 | 2.7% | 0.72% | 1.61% |
| O=C(c1cc(-c2ccco2)n[nH]1)N1CCN(S(=O)(=O)c2ccc(Cl)cc2)CC1 | -0.38% | -0.62% | -1.09% |
| CCC(C)OC(=O)C1=C(C)NC2=C(C(=O)CC(c3ccc(OC)c(OC)c3)C2)C1c1ccc(C)o1 (configuration not stated) | 2.36% | 8.1% | 3.8% |
| Oc1ccccc1CN(CCCN(Cc1ccccn1)Cc1ccccc1O)Cc1ccccn1 | 4.2% | 3.15% | 4.96% |
| COc1ccccc1NS(=O)(=O)c1cc(C(=O)Nc2ccc(N3CCOCC3)c(S(=O)(=O)Nc3ccccc3Cl)c2)ccc1Cl | 3.2% | 2.83% | 0.88% |
| CC(=O)Nc1ccc(OCCCCN(Cc2ccccc2C(F)(F)F)c2ccc(C(F)(F)F)c(C#N)c2)c(Cl)c1 | 0.27% | 3.28% | 0.64% |
| NC(=O)c1ccsc1NC(=O)CNC(c1ccc(F)cc1)c1cccs1 (configuration not stated) | 2.48% | 2.01% | 2.8% |
| O=C(Nc1ccc(CN2CCCCC2)cc1)c1ccc(COc2ccc([N+](=O)[O-])cc2)o1 | 4.55% | 3.4% | 0.44% |
| COc1ccc(CN(C)C(=O)CCNS(=O)(=O)c2ccc3c(c2)OCCCO3)cc1F | 5.25% | 6.84% | 7.12% |
| CCCCN(CCCC)CCC(O)C(=Cc1ccc(Cl)cc1Cl)c1ccc(C(F)(F)F)cc1N (configuration not stated) | -0.65% | 0.65% | 0.7% |
| O=S(=O)(NCCN1CCCC1)c1ccc(-c2ccc(CNCc3ccccc3)cc2)cc1F | 3.64% | 3.01% | 0.32% |
| Cc1nc2nc(N)nc(N)c2c(C)c1Cc1ccc(N)cc1 | 3.4% | 8.1% | 1.88% |

| SMILES | inhibition [1] | inhibition [2] | inhibition [3] |
| --- | --- | --- | --- |
| O=C(Cn1c(SCc2cccc(F)c2F)cc(=O)c2ccccc21)N(CCc1c[nH]cn1)Cc1ccc(-c2ccc(C(F)(F)F)cc2)cc1 | 4.17% | 5.15% | 2.52% |
| c1ccc(COc2ccc(Nc3ncnc4ccc(-c5ccc(CN6CCSCC6)o5)cc34)cc2)cc1 | 10.9% | 7.33% | 7.66% |
| COc1cc(NC(=O)N2CCc3ccc(OCCN4CCCCC4)cc32)cc(C(F)(F)F)c1 | 0.69% | 1.18% | 3.59% |
| O=C(C=Cc1ccc(Cl)c(Cl)c1)NCCCCCN1CCCC(CCCNC(=O)/C=C/c2ccccc2)C1 (configuration not stated) | 3.2% | 3.05% | 3.82% |
| O=C1CCCN1CCCNCc1cccc(-c2ccc(-c3nc4cc(C(F)(F)F)ccc4[nH]3)s2)c1 | 4.12% | 3.19% | 4.33% |
| CC(C)Oc1cc2c(cc1NS(=O)(=O)c1ccc(-c3cccs3)cc1)CCN(C)CC2 | 5.11% | 2.07% | 1.94% |
| Cc1cccc2nc(-c3ccc(-c4ccc(CNCc5ccc(CN)cc5)cc4)s3)[nH]c12 | 5.43% | 8.51% | 0.48% |
| CN1CCN(c2cc3c(cc2Cl)CCN3C(=O)Cc2ccc(Cl)c(NC(=O)Nc3cccc(C#N)c3)c2)CC1 | -0.57% | -0.51% | -0.22% |
| COc1ccc2ncc(F)c(CCN3C4CCC3CC(NCc3ccc5c(c3)OCCO5)C4)c2n1 (configuration not stated) | 59.9% | 71.9% | 79.2% |
| CCCCCN1CCCN(Cc2cccc(NC(=O)c3ccc(-c4ccccc4)cc3)c2)CC1 | -0.68% | -0.99% | 2.3% |
| O=C(NC1CCN(c2ccnc3cc(Cl)ccc23)C1)c1ccccc1F (configuration not stated) | 1.93% | 2.22% | 2.72% |
| Cn1nccc1C(=O)NCCNCc1ccc(-c2ccc(-c3nc4ccccc4[nH]3)s2)cc1 | 4.38% | 3.81% | 0.63% |
| COc1ccc(CNCCCCCNCc2ccc(Cl)c(Cl)c2)cc1Cl | 3.98% | 3.58% | 1.38% |
| Cc1cc(N)ncc1-c1ccc(NC(=O)Nc2cc(C(F)(F)F)ccc2F)cc1 | 2.41% | 2.25% | 1.43% |
| Cc1cc(NCC(c2ccccc2)c2ccccc2)nc(NCc2ccc(C(F)(F)F)cc2)n1 | 5.66% | 6.13% | 3.66% |
| COc1ccc(C2c3ccccc3-c3nc(N)nc(N)c3C2C)cc1 (configuration not stated) | 3.13% | 3.19% | 0.31% |
| c1nc(CCNc2nc(Nc3ccc4c(c3)OCO4)nc(NC3CCCC3)n2)c[nH]1 | 1.6% | 2.73% | 0.99% |
| O=C(Cc1cccc(O)c1)Nc1ccc(-c2cccc(-c3nc4cc(C(F)(F)F)ccc4[nH]3)c2)cc1 | -0.18% | 1.54% | 0.62% |
| COc1ccc2nccc([C@@H](O)CN3CCC(NCc4cc5cccc(O)c5c(=O)[nH]4)CC3)c2c1 | 13.7% | 31.5% | 1.42% |
| COc1ccc2nccc([C@@H](O)CN3CCC(NCCOc4ccc(F)cc4[N+](=O)[O-])CC3)c2c1 | -1.59% | -1% | 1.61% |
| Clc1ccc(OCc2ccccc2)c(Cc2ccc(-c3nc4cnccc4[nH]3)o2)c1 | 0.59% | 2.01% | 0.25% |
| CCCCCCCCNCC(O)c1cc(-c2ccc(Cl)cc2)nc2cc(C)ccc12 (configuration not stated) | 3.01% | -0.38% | -1.09% |
| Cc1ncc(CN2CCC(C(=O)Nc3ccc(-c4nc5ccccc5o4)cc3)CC2)s1 | -2.13% | -3.66% | -0.97% |
